Giardia kill – Giardia lamblia killing. AID 540267. activity change, % at 7.66 µM, hits read low. Giardia lamblia trophozoite viability. actives 0.15% (n = 340,000); in the data active = activity change below about -80%; inconclusive = between about -30% and that limit;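 note: parasites exposed to compound for two days anaerobically before the ATP read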
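Each well holds 100 Giardia trophozoites and compound. After two days (48 hrs) at 37 deg C in anaerobic conditions, ATP is quantified by luminescence.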
Vif-APOBEC3F blk – blocks the Vif interaction with APOBEC3F. HeLa A3F-eYFP + Vif (tagged APOBEC3F with the HIV-1 protein that degrades it), YFP fluorescence increase. Potency, µM (doses to about 46.1 µM). actives 0.2% (n = 390,000); note: nearly all actives have a fitted effect of over 65% in size
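Fluorescence increase (Ex 488/Em 500-530) after overnight compound treatment at 37 deg C flags inhibition of Vif-driven A3F-eYFP loss in stable HeLa A3F-eYFP/Vif cells seeded overnight beforehand.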
MCF10A rereplic – induces DNA re-replication in MCF 10a normal breast cells; MCF 10A DNA re-replication, Hoechst nuclear intensity, 48 h; Potency, µM (series often up to 46.1 µM), actives largely listed as activators; actives 2.9% (n = 350,000); AID 624296; note: nearly all actives have a fitted effect of over 50% in size
IL-1B inflam inh – blocks inflammasome-driven IL-1 beta release; AID 743279; THP-1 LPS/ATP IL-1B secretion, AlphaLISA, 16 h; stronger effect = lower value; actives 4.7% (n = 360,000); activity change, % at 57.5 µM; in the data active = activity change below about -50%; inconclusive = mostly about -30% to -49%
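THP-1 cells pretreated 1 hr with compounds (up to 57.5 uM final), then stimulated with LPS (250 ng/mL final) plus ATP (1.25 mM final); secreted IL-1B measured by AlphaLISA after 16 hr, decreased signal indicating inhibition.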
Vif-APOBEC3G blk – Vif-A3G binding inhibition; AID 602310; HeLa A3G-eYFP + Vif (tagged APOBEC3G with the HIV-1 protein that degrades it), YFP fluorescence, overnight; actives 0.076% (n = 410,000); Potency, µM (titrated, usually from 46.1 µM), usual class: inhibitors; Q9HC16; note: nearly all actives have a fitted effect of over 60% in size
Target sequence (Q9HC16 whole entry, looked up): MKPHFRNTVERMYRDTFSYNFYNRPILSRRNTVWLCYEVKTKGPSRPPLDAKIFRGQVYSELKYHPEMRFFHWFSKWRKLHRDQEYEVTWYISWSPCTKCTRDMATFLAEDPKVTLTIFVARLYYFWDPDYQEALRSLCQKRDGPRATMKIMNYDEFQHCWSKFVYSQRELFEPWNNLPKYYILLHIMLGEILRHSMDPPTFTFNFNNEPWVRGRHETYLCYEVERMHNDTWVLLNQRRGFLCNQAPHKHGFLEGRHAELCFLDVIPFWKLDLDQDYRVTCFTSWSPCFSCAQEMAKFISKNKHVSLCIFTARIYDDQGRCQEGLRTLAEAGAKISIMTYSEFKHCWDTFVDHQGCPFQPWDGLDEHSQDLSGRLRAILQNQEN
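Read-out is eYFP fluorescence (Ex 488/Em 500-530) from Vif-expressing HeLa A3G-eYFP cells; more signal means A3G escaped Vif-mediated degradation. Cells plated overnight, compound pinned in, incubated overnight at 37 deg C.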
SW480 rerep – induces DNA re-replication in SW480 colon adenocarcinoma cells; SW480 DNA re-replication, Hoechst DNA content imaging, 48 h; Potency, µM (highest dose often 46.1 µM), usual class: activators; actives 1.8% (n = 340,000); AID 624297; note: nearly all actives have a fitted effect of over 55% in size
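Hoechst fluorescence of nuclei (405 nm excitation, 500-530 nm emission) measured by plate-scanning imager after 48 hr compound exposure at 37 C; re-replication scored as increased number of nuclei with elevated intensity.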
Hits are given with their value; 0 = inactive; ? = inconclusive; - = no result shown; [ ] = remark or other dose. This is a sample that favours compounds with a hit; in the whole collection about 6.9% have one here. Unless noted, calls come from the whole dose curve; as a rule, active = well fitted curve in the direction sought with a large enough effect; inconclusive = small, poorly fitted or top-dose-only effect, or another doubt; inactive = no such curve, though single readings can be large; an effect the other way counts as inactive or inconclusive.

SMILES	Giardia kill	Vif-APOBEC3F blk	MCF10A rereplic	IL-1B inflam inh	Vif-APOBEC3G blk	SW480 rerep
Cc1ccc(-n2nc3c(N4CCC(C(=O)NCc5ccccc5C)CC4)nnc(C)c3c2C)cc1	0	0	?	-92	?	0
O=C(Nc1ccccc1)C1Cc2c(-c3ccccc3Oc3ccccc3)ccnc2O1 (configuration not stated)	-	-	-	-57	0	-
O=C(OCn1ncc(Cl)c(Cl)c1=O)c1cccc(C(F)(F)F)c1	0	0	5.8µM	-101	?	5.8µM
c1ccc(-c2cc3c(N4CCN(c5ccccc5)CC4)ncnc3s2)cc1	0	0	12µM	0	0	0
O=C(NNc1ncnc2c1cnn2-c1cccc(Cl)c1)c1ccco1	0	?	?	0	0	21µM
CCN1CC(CCN2CCOCC2)C(c2ccccc2)(c2ccccc2)C1=O (configuration not stated)	-	-	0	-	-	0
Cc1cc(C)cc(NS(=O)(=O)c2ccc3c(c2)c(=O)n(C)c(=O)n3C)c1	0	0	0	-67.5	0	0
COc1ccc(CNC(=O)c2ccc3nc(C)c(N(C)Cc4ccc(NC(C)=O)cc4)n3c2)cc1	-	-	-	0	0	-
Cc1csc2nc(-c3cccc(NC(=O)c4c(F)cccc4F)c3)cn12	-	0	-	-	0	-
Cc1ccc(S(=O)(=O)c2nc(S(=O)(=O)c3ccccc3)sc2N2CCN(CCO)CC2)cc1	0	0	0	-68	0	0
COc1ccc2c(Cl)c(C(=O)N/N=C3\CCCC(=O)C3)sc2c1	0	?	?	0	2.82µM	0
O=S(NCc1ccccc1)C12CC3CC(CC(C3)C1)C2 (configuration not stated)	0	0	0	0	0	0
CCOC(=O)c1cc(C#N)c(SC(C(=O)N2CCCCC2)c2ccccc2)nc1C (configuration not stated)	-	-	-	-	0	-
O=C(CSc1nnc(Cn2nnc3ccccc32)o1)Nc1cccc(Cl)c1	0	0	0	0	0	0
C=CCOc1c(Br)cc(C2C3=C(CCCC3=O)N(C)C3=C2C(=O)CCC3)cc1OCC	0	0	0	0	0	23µM
C=CCNCCCOc1ccc(Cl)cc1C(C)(C)C	0	0	0	-85.3	0	0
Cc1cccc(C)c1OCc1cc(C(=O)N2CCN(c3ccc(F)cc3)CC2)no1	0	0	?	-51	0	0
CC(C)(C)c1ccc(OCc2ccc(C(=O)Nc3cccnc3)o2)cc1	0	0	23.1µM	-51.5	0	?
CCN1C(=O)c2ccccc2S(=O)(=O)c2ccc(C(=O)NCc3ccc(C)cc3)cc21	-	0	-	-	0	-
CCN(CC)C(=O)C1CCN(Cc2ccc(OCc3ccccc3)cc2)CC1	0	0	?	-56.8	0	?
CC(C)NC(=O)C1CCN(c2nc3ccccc3nc2C(F)(F)F)CC1	-	0	-	-	0	-
CN(C)c1ccc(/C=C/c2nc3ccccc3c(=O)n2-c2ccc(C(=O)O)cc2)cc1	0	?	18µM	0	?	21µM
O=C(O)/C=C/c1cn(Cc2ccccc2)nc1-c1ccccc1	0	0	0	0	0	?
COc1ccc(OC)c(CNC(=O)NCc2noc3ccc(C)cc23)c1	-	0	-	-	0	-
Cc1cc(-n2c(C)cc(C(=O)COc3cccnc3[N+](=O)[O-])c2C)no1	?	0	7.3µM	0	0	8.2µM
SMILES	Giardia kill	Vif-APOBEC3F blk	MCF10A rereplic	IL-1B inflam inh	Vif-APOBEC3G blk	SW480 rerep
Cc1ccc(-c2cnc(C3CC3)o2)cc1S(=O)(=O)Nc1ccccc1	0	0	?	0	?	0
O=c1c2ccccc2oc2cc(NCCCN3CCOCC3)ccc12	0	0	16µM	-51	0	?
CCOC(=O)c1ccc(NC(=S)N(CCN2CCCCCC2)Cc2ccco2)cc1	0	0	?	0	0	0
O=C(CSc1cccc[n+]1[O-])Nc1ccccc1Oc1ccccc1	0	0	0	-102.2	?	?
O=C(/C=C\c1ccco1)c1ccc(NC(=O)c2ccco2)cc1	0	0	?	0	0	?
CCN(CC)S(=O)(=O)c1ccc2c(c1)nc(CN(C)C(=O)Nc1ccc(C)c(Cl)c1)n2C	-	0	-	-	0	-
NC(=O)c1sc2nc3c(c(-c4ccco4)c2c1N)CCC3	0	0	0	-80.0	0	0
Fc1ccccc1-c1csc(=Nc2cccnc2)n1CC1CCCO1 (configuration not stated)	0	0	?	-66	0	?
Cc1cc(Br)ccc1NC(=O)CCS(=O)(=O)c1cccc2nsnc12	-	0	-	-	0	-
CCc1c(C)sc(NC(=O)c2cc(-c3ccc(OC)c(OC)c3)on2)c1C#N	0	0	5.2µM	0	0	0
CCOc1cccc(C2C(C(=O)c3ccco3)=C(O)C(=O)N2c2nnc(C)s2)c1 (configuration not stated)	0	0	0	0	0	5.8µM
Cc1cc(C)nc(/N=C(\N)Nc2cccc(OCc3ccccc3)c2)n1	0	?	13µM	-68	?	?
CS(=O)(=O)Nc1ccccc1NS(C)(=O)=O	0	0	0	-58	0	0
CCOC(=O)c1c(C)n(C)c2ccc(OCC(O)Cn3c(C)nc4ccccc43)cc12 (configuration not stated)	0	0	?	-54	0	0
CCN(C(=O)c1cc(S(=O)(=O)N2CCCC2)cn1C)c1ccc(OC)cc1	-	0	-	-	0	-
CCc1ccccc1NC(=O)C1CCCN(C(=O)c2cnn(-c3ccccc3)c2-n2cccc2)C1 (configuration not stated)	-	0	-	-	0	-
CCOc1ccc(-n2c(=O)c3c4c(sc3n(CC(=O)NC(C)CC)c2=O)CCCC4)cc1 (configuration not stated)	-	0	-	-	0	-
Cc1cc(C)c(S(C)(=O)=O)c(=O)[nH]1	0	0	0	0	0	0
COc1cc(C(=O)Nc2ccc3c(c2)N(C(=O)CCN(C)C)c2ccccc2CC3)cc(OC)c1OC	0	0	13µM	-60	0	?
C[C@H]1CN([C@@H](C)CO)C(=O)Cc2cc(NC(=O)CCC(F)(F)F)ccc2O[C@H]1CN(C)S(=O)(=O)c1ccc(F)cc1	0	0	15µM	0	?	?
COc1ccc(/C=N/Nc2cc(C)nc3c(C)cccc23)cc1	?	0	18µM	?	0	26µM
CCc1ccc2nc(N(CCN(CC)CC)C(=O)c3ccco3)sc2c1	-	0	-	-	0	-
COc1ccc(C(CNC(=O)c2cccc(S(=O)(=O)N3CCCc4ccccc43)c2)N(C)C)cc1 (configuration not stated)	0	0	0	-54	0	?
